PLK1 PBD inh: blocks phosphopeptide binding to human PLK1 polo-box domain | Potency, µM, hits mostly inhibitors | P53350 | actives 2.8% (n = 360,000) | Plk1 PBD binding of FITC phosphopeptide, fluorescence polarization | AID 720504; note: series mostly up to about 57 µM; nearly all actives have a fitted effect of over 65% in size
Target sequence (P53350 whole entry, looked up, the tested form may be a part): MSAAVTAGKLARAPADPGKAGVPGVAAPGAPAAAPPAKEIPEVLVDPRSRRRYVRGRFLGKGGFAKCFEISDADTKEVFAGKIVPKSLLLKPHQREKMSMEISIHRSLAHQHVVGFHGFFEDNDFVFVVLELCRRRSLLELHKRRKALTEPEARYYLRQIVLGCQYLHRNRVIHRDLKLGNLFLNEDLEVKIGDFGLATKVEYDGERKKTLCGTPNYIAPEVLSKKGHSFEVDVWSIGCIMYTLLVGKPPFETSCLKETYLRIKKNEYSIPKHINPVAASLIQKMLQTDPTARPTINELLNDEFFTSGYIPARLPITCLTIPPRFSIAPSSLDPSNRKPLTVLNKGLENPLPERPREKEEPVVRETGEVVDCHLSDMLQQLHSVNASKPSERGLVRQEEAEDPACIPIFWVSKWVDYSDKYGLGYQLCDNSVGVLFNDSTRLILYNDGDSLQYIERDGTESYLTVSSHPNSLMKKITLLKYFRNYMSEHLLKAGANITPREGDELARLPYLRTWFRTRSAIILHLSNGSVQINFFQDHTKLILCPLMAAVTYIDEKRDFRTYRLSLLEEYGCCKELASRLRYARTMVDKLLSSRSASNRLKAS
JMJD2A Tudor: blocks the human JMJD2A Tudor domain; AID 504339; AlphaScreen JMJD2A-Tudor / H3K4me3 peptide binding; actives 4.4% (n = 390,000); Potency, µM (titrated, usually from 114 µM), most hits filed as inhibitors; note: nearly all actives have a fitted effect of over 50% in size
BAZ2B inh: inhibitors of human BAZ2B bromodomain | Q9UIF8 | actives 4.4% (n = 360,000) | Potency, µM (titrated, usually from 114 µM), hits mostly inhibitors | AlphaScreen BAZ2B-H3K14Ac peptide displacement; note: nearly all actives have a fitted effect of over 60% in size
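BAZ2B 50 nM plus b-H3(5-23)K14Ac 50 nM, PBS pH 7.4/0.01% Tween-20, 30 min RT; compound added (max 110 uM), 30 min RT; streptavidin donor/Ni-chelate acceptor beads 10 ug/mL final, 20 min dark; AlphaScreen read.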
G9a block: G9a (human) methyltransferase inhibition; Q96KQ7; Potency, µM (highest dose often 102 µM), hits mostly inhibitors; actives 8.8% (n = 350,000); G9a H3K9 monomethylation, AlphaScreen, 2 h; note: nearly all actives have a fitted effect of over 75% in size
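AlphaScreen read-out: biotin-H3K9 peptide (500 nM) methylation by 20 nM enzyme with 20 uM SAM, 2 h at room temperature after 15 min compound preincubation; anti-monomethyl H3K9 antibody plus donor/acceptor beads, 10 min dark.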
ALOX12 inh: blocks human arachidonate 12S-lipoxygenase; purified 12hLO, xylenol orange hydroperoxide absorbance; Potency, µM (top dose mostly 108 µM), most hits filed as inhibitors; AID 1671190; actives 1.1% (n = 580,000); P18054
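Hydroperoxide product was detected by ferrous iron/xylenol orange as the 573 to 405 nm absorbance ratio. Arachidonic acid at 40 uM (final) was turned over for 30 min at room temperature by 150 nM human 12hLO, pH 7.0 Hepes buffer, after 15 min compound preincubation.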
HP1b binding inh: blocks HP1-beta chromodomain binding to methylated histone tails. P83916. Potency, µM (series often up to 114 µM), usual class: inhibitors. AlphaScreen HP1-beta / biotin-H3K9me3 peptide binding. actives 0.56% (n = 390,000); note: nearly all actives have a fitted effect of over 70% in size
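AlphaScreen: HP1-beta (50 nM) preformed 30 min with biotin-H3(1-18)K9me3 peptide (50 nM) in PBS pH 7.4, 0.01% Tween-20. Compound added for 30 min at RT, then streptavidin donor/nickel chelate acceptor beads (10 ug/mL) for 30 min.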
Each line names hits and unclear results; the compound was inactive in the other large screens. Rows were chosen to be rich in hits. Some 9% of all compounds tested hit in one or more screens of this group. Calls come from the whole dose curve; as a rule, active = well fitted curve in the direction sought with a large enough effect; inconclusive = small, poorly fitted or top-dose-only effect, or another doubt; inactive = no such curve, though single readings can be large; an effect the other way counts as inactive or inconclusive.

O=C(CNC(=O)c1ccc(Cl)cc1)OC1CCOC1=O (stereo not given)	PLK1 PBD inh 24µM
CCOc1ccccc1NC(=O)CN1CCCCCC1	JMJD2A Tudor 3.2µM, BAZ2B inh 50µM (no result: G9a block)
CN(N=Nc1ccc([N+](=O)[O-])cc1)c1ccccc1	PLK1 PBD inh inconclusive, BAZ2B inh inconclusive, G9a block inconclusive
CCOC(=O)c1c(CSc2ccccc2)n(C)c2cc(Br)c(O)c(CN(C)C)c12	JMJD2A Tudor inconclusive, BAZ2B inh inconclusive, G9a block 40µM, HP1b binding inh inconclusive
CCCCNC(=O)C1(C)CCN1Cc1ccc(C(=O)OCC)cc1 (stereo not given)	none (no result: JMJD2A Tudor, BAZ2B inh, G9a block, HP1b binding inh)
CCOC(=O)c1c(C)[nH]c(C)c1C(=O)COC(=O)c1cccnc1OCC	none (no result: BAZ2B inh, G9a block)
CN=Cc1sc2ccccc2c1O	G9a block 50µM
CCOC(=O)c1ccc(-n2c(CN3CCN(CC)CC3)nc3ccc([N+](=O)[O-])cc3c2=O)cc1	G9a block 56µM, ALOX12 inh inconclusive (no result: BAZ2B inh)
OCCCCC#Cc1c(-c2ccsc2)sc2ccccc12	none
CN(CC(=O)Nc1c(F)cccc1F)Cc1cccs1	none
N#Cc1ccc(COC(=O)c2ccc3c(c2)OCCO3)cc1	none (no result: PLK1 PBD inh, JMJD2A Tudor, BAZ2B inh, G9a block, HP1b binding inh)
O=C1CC(NCc2ccco2)C(=O)N1CCc1ccccc1 (stereo not given)	none
COc1ccc(C(=O)NC(=S)NNC(=O)CNC(=O)C2CCCCC2)cc1	PLK1 PBD inh inconclusive, JMJD2A Tudor inconclusive, G9a block 8.9µM, ALOX12 inh inconclusive (no result: BAZ2B inh)
CCCC(C(=O)O)N1C(=O)/C(=C/c2cccn2C)SC1=S (stereo not given)	JMJD2A Tudor inconclusive, BAZ2B inh inconclusive, ALOX12 inh inconclusive
CCOC(=O)C1CCCCN1Cc1cc(OC)ccc1OC (stereo not given)	JMJD2A Tudor 18µM, BAZ2B inh inconclusive, G9a block 13µM, ALOX12 inh inconclusive, HP1b binding inh inconclusive
CCOc1ccc(S(=O)(=O)N2CCCCC2)cc1NC(=O)C1CSC2(C)CCC(=O)N12 (stereo not given)	G9a block 39.8µM
O=C(Nc1nc(-c2ccco2)cs1)c1ccccc1	PLK1 PBD inh inconclusive, JMJD2A Tudor inconclusive, BAZ2B inh 56µM, G9a block inconclusive, ALOX12 inh inconclusive
Cc1ccc(C)c(S(=O)(=O)N2CCN(C(=O)c3ccc(N4CCCC4)c([N+](=O)[O-])c3)CC2)c1	JMJD2A Tudor inconclusive, BAZ2B inh inconclusive, G9a block 32µM
CC(=O)C1=C(O)C(=O)N(CCC(=O)O)C1c1ccccc1[N+](=O)[O-] (stereo not given)	BAZ2B inh inconclusive, ALOX12 inh inconclusive
COCC(C)NCc1cccc([N+](=O)[O-])c1 (stereo not given)	JMJD2A Tudor 3.2µM, BAZ2B inh 50µM, G9a block 20µM, ALOX12 inh inconclusive, HP1b binding inh inconclusive
COc1cccc(-c2cncnc2NCc2ccc(OC)cc2OC)c1	ALOX12 inh 13µM (no result: PLK1 PBD inh, JMJD2A Tudor, BAZ2B inh, G9a block, HP1b binding inh)
COC(=O)C[C@@H]1CC[C@@H](NC(=O)NC2CCCC2)[C@@H](CO)O1	none (no result: JMJD2A Tudor, BAZ2B inh, G9a block, HP1b binding inh)
OC(c1ccccn1)C(O)c1ccccn1 (stereo not given)	JMJD2A Tudor 50µM (no result: BAZ2B inh, G9a block)
COc1ccccc1N1CCN(C(=O)C2CCN(S(=O)(=O)Cc3ccc(F)cc3)CC2)CC1	none (no result: PLK1 PBD inh, JMJD2A Tudor, BAZ2B inh, G9a block, HP1b binding inh)
COCCCn1c(SCC(=O)Nc2sc3c(c2C#N)CCCC3)nnc1-c1ccncc1	PLK1 PBD inh 27µM, G9a block inconclusive, ALOX12 inh inconclusive
Cc1ccc(NS(=O)(=O)c2cc(NC(=O)c3ccc4c(c3)NC(=O)CS4)ccc2Cl)c(C)c1	PLK1 PBD inh 6µM, G9a block 2.8µM, ALOX12 inh inconclusive, HP1b binding inh inconclusive
O=C(Nc1ccccc1)c1sccc1Oc1ccc([N+](=O)[O-])cc1F	JMJD2A Tudor inconclusive, BAZ2B inh 25µM, G9a block 28µM, ALOX12 inh inconclusive
O=C(C1CC=CCC1)N1CCCCCC1 (stereo not given)	none (no result: JMJD2A Tudor, BAZ2B inh, G9a block, HP1b binding inh)
Cc1[nH]n(-c2ccccc2)c(=O)c1C(C[N+](=O)[O-])c1ccc(Br)cc1 (stereo not given)	PLK1 PBD inh 27µM, JMJD2A Tudor inconclusive, BAZ2B inh inconclusive, G9a block 40µM, ALOX12 inh inconclusive
COc1ccccc1Nc1ccc2c(O)cc(S(=O)(=O)O)cc2c1	PLK1 PBD inh 10.6µM, JMJD2A Tudor 20µM, ALOX12 inh 10µM, HP1b binding inh 22.4µM (no result: BAZ2B inh, G9a block)
O=C1CCN(C(=O)Cn2ccnc2)CCCC(c2nc(-c3cccnc3)no2)CCN1 (stereo not given)	none (no result: PLK1 PBD inh, JMJD2A Tudor, BAZ2B inh, G9a block, HP1b binding inh)
COc1ccc2c3c([nH]c2c1)[C@@H]1C[C@@H]2[C@@H](C[C@H](O)[C@H](OC)[C@H]2C(=O)O)CN1CC3	none (no result: PLK1 PBD inh, JMJD2A Tudor, BAZ2B inh, ALOX12 inh, HP1b binding inh)

Screens from PubChem BioAssay.
